Source: PubChem BioAssay (Tox21)
Inconclusive results are not listed. Entries that show only a call come without a potency. Unmarked numbers belong to inactive results. Calls of active or inactive are those of the source. The call rests on the fitted dose curve.

Target: Thyrotropin receptor (Homo sapiens) (UniProt P16473)
Test: qHTS assay to identify small molecule antagonists of the thyroid stimulating hormone receptor (TSHR) signaling pathway (AID 1259385); further: nearly all actives have a fitted effect of over 20% in size
Conditions: TSHR-HEK293 cAMP HTRF, TSH-stimulated antagonist mode; series mostly up to 92.4 µM; activity change, negative = inhibition: at the top concentration
Text: U.S. Tox21 Program National Center for Advancing Translational Sciences [NCATS] NIH Chemical Genomics Center [NCGC] U.S. Environmental Protection Agency [EPA] National Institutes of Environmental Health Sciences [NIEHS] National Toxicology Program [NTP] U.S. Food and Drug Administration [FDA] Tox21 Assay Overview: TSHR is the receptor for thyrotropin (thyroid stimulating hormone or TSH), a member of the glycoprotein hormone family. TSH is released by the anterior pituitary gland and is the main regulator of thyroid gland growth and development. Upon binding circulating thyrotropin, a G-protein signal cascade activates adenylyl cyclase and […] cAMP concentration is increased. cAMP is a key second messenger involved extensively in cellular signal transduction pathways associated with the majority of G-protein coupled receptors (GPCRs). The activation of these GPCRs by neurotransmitters, lipids, nucleotides, peptides and hormones results in the activation or the inhibition of plasma membrane-bound adenylate cyclase through heterotrimeric G-proteins. A cell-based TSHR assay can be used to screen chemical compounds that modulate TSHR either in agonist or antagonist mode.
Tox21 Assay Protocol Summary: TSHR-Hek293 cells were dispensed at 800 cells/4uL/well in 1536-well white plates using a Multidrop dispenser. After the assay plates were incubated at a 37C/5% CO2 incubator for 18 hrs, 23 nL of compounds dissolved in DMSO, positive controls or DMSO only was transferred to the assay plate by a pin tool, followed by 1 ul medium containing Ro20-1724. For the antagonist mode screening, 1 uL of TSH was added on the top of the cell/compound mixtures to achieve a final agonist concentration of 1.5 ng/mL. After 30 min of incubation at room temperature, 2.5 ul/well of cAMP-d2 and 2.5 ul/well of anti-cAMP-cryptate were added respectively into the assay plates using a Flying Reagent Dispenser. The plates were incubated at room temperature for 1 hr. The fluorescence intensity in the plates was measured using an Envision plate reader. Each test compound was measured at 15 concentrations and in triplicates.

Chain of Thyrotropin receptor (Homo sapiens) (P16473 whole entry, looked up): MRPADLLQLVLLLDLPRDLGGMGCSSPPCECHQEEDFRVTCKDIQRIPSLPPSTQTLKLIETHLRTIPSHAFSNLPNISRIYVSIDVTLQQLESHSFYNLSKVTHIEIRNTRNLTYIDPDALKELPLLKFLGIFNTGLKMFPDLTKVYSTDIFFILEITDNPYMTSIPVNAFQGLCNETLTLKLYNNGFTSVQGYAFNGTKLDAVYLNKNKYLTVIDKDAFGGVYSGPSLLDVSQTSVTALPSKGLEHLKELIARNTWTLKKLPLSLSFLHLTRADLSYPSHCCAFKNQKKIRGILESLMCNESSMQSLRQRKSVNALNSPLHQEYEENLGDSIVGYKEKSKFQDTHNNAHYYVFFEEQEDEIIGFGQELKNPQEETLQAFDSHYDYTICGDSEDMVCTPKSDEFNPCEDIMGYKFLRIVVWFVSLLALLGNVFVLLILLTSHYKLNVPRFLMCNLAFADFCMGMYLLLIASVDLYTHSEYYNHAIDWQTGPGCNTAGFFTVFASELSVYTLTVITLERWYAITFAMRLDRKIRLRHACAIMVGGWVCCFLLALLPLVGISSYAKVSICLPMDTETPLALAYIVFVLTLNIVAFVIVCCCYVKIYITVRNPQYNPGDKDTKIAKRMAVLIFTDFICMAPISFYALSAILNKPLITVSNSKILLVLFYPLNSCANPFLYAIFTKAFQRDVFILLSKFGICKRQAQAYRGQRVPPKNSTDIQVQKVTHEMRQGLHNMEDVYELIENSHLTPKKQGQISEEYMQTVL

Row | Compound | Potency | activity change, negative = inhibition
1 | CC[N+](CC)(CC(=O)Nc1c(C)cccc1C)Cc1ccccc1 | inactive | –
2 | C1CCCNCC1 | inactive | –
3 | O=C(O)C1=NN(c2ccc(S(=O)(=O)O)cc2)C(=O)C1 | inactive | –
4 | CC(C)c1ccc(C(C)C)cc1 | inactive | –
5 | COCN(COC)c1nc(N(COC)COC)nc(N(COC)COC)n1 | inactive | –
6 | CCCOCC(C)O (stereo not given) | inactive | –
7 | Cc1ccc(C)c(S(=O)(=O)O)c1 | inactive | –
8 | CCCCCCCCO | inactive | –
9 | CC(COCC(C)OC(=O)c1ccccc1)OC(=O)c1ccccc1 (stereo not given) | inactive | –
10 | CC(=O)OCc1ccc2c(c1)OCO2 | inactive | –
11 | CCc1cccc(O)c1 | inactive | –
12 | Cc1ccc(Cl)cc1 | inactive | –
13 | CCCCCCCCC(=O)O | inactive | –
14 | OCC(CO)(CO)CO | inactive | –
15 | Cc1ccccc1C=O | inactive | –
16 | CN1Cc2c(N)cccc2C(c2ccccc2)C1 (stereo not given) | inactive | –
17 | COc1ccc([C@@H]2CC(=O)c3c(O)cc(O[C@@H]4O[C@H](CO[C@@H]5O[C@@H](C)[C@H](O)[C@@H](O)[C@H]5O)[C@@H](O)[C@H](O)[C@H]4O)cc3O2)cc1OC | inactive | –
18 | CCOC(=O)CC(=O)OCC | inactive | –
19 | CC(=O)CC(=O)N(C)C | inactive | –
20 | Cc1nnc(NS(=O)(=O)c2ccc(N)cc2)s1 | inactive | –

Row | Compound | Potency | activity change, negative = inhibition
21 | OCC(O)CS (stereo not given) | inactive | –
22 | O=Cc1ccc(CO)o1 | inactive | –
23 | O=c1n(CCCN2CCN(c3cccc(Cl)c3)CC2)nc2ccccn12 | inactive | –
24 | CC/C=C(\C(=O)N[C@@H]1C(=O)N2C(C(=O)OCOC(=O)C(C)(C)C)=C(COC(N)=O)CS[C@H]12)c1csc(N)n1 | inactive | –
25 | CCCCCCCCCCCC(=O)N(C)CC(=O)O | inactive | –
26 | CC(=O)Nc1ccc(CC(=O)O)cc1 | inactive | –
27 | Cc1ccc(C(C)C)cc1 | inactive | –
28 | O=[N+]([O-])c1ccccc1C(F)(F)F | inactive | –
29 | CC/C(C)=N/O | inactive | –
30 | c1cnc2c(c1)ccc1cccnc12 | inactive | –
31 | Cc1ncc(CO)c(CO)c1O | inactive | –
32 | O=C1C(N(CO)C(=O)NCO)N(CO)C(=O)N1CO (stereo not given) | inactive | –
33 | OCCOCCOCCOCCOCCO | inactive | –
34 | Nc1cccc(N)n1 | – | 1.74%
35 | Cc1ccccc1Cl | inactive | –
36 | CC(CN1c2ccccc2Sc2ccccc21)N(C)C (stereo not given) | inactive | –
37 | CC(=O)OC(C)(C)C1CC=C(C)CC1 (stereo not given) | inactive | –
38 | O=C1CCCCCCCCCCC1 | inactive | –
39 | Cc1cc(CC(=O)O)n(C)c1C(=O)c1ccc(Cl)cc1 | – | -4.97% [at 42.5 µM]
40 | CC(C)=CCC/C(C)=C/C=O | inactive | –
